Experimental data: PubChem BioAssay AID463173 (ICCB-Longwood Screening Facility, Harvard Medical School, 2010)
About 4,300 (8.3%) of roughly 52,000 compounds were called active. No stated cut-off is given here; in the data, active means survival mostly below about 52% (no sharp cut-off); inactive means mostly above about 56%. This excerpt belongs to a sample that is enriched for actives.

These compounds were tested on DeltatarO mutant (assay: S. aureus survival, RN4220 and DeltatarO strains – OD600, teichoic acid synthesis inhibitors, primary screen (AID 463173)). Settings: S. aureus RN4220 wild type/DeltatarO growth, OD600, 18 h, active compounds read low, screened at 18.75 µg/mL (by protocol).
`COc1ccc(NC(=O)CCc2c(C)nc3c(c2C)c(=O)n(C)c(=O)n3C)c(OC)c1` was tested, and the survival was 100% (inactive). For `Cc1ccc(C)c(CN2C(=O)c3ccccc3S(=O)(=O)c3ccc(C(=O)N4CCN(Cc5ccccc5)CC4)cc32)c1`, the survival was 59% (inactive). For `CCCC(=O)C1=C(c2cccc(OC)c2)N(C(=O)CCC)n2c(C)nnc2S1`, the survival was 85% (inactive). In the case of `O=C(CN1CCN(c2ccccn2)CC1)N(c1ccccc1)c1ccc2ccccc2c1`, the survival is reported as 59% (inactive). With `CCc1ccc(/C=C(/C#N)c2nc(-c3ccc(C)cc3)cs2)cc1` the survival was 8% (active). In the case of `COc1cc2c(cc1NC(=O)COc1ccc(Br)cc1C)oc1ccccc12`, the survival is reported as 119% (inactive). `O=C(CSc1nc2c(oc3ccccc32)c(=O)n1Cc1ccco1)Nc1cccc(Cl)c1` was tested, and the survival was 62% (inactive). For `Cc1ccc(Nc2nc(C)cs2)cc1`, the survival was 82% (inactive). With `COc1ccc(NC(=O)c2cnn(-c3ccc(C)cc3)c2-n2cccc2)cc1Cl` the survival was 69% (inactive). `O=C(Cc1ccccc1)NC1CCN(S(=O)(=O)c2cccc(F)c2)CC1` was tested, and the survival was 80% (inactive). For `COc1ccccc1-c1nc(S(=O)(=O)c2ccccc2)c(N2CCC(C)CC2)o1`, the survival was 19% (active). With `CCCOc1cccc(C(=O)N(Cc2sccc2C)C2CCS(=O)(=O)C2)c1` (stereo not given) the survival was 110% (inactive). In the case of `CC(C)(C)C1CCc2c(sc(NC(=O)c3ccncc3)c2C(=O)Nc2ccccc2Cl)C1` (stereo not given), the survival is reported as 71% (inactive). `COc1cccc(NC(=O)c2cnc(SCC(=O)N3CCOCC3)n(C)c2=O)c1` was tested, and the survival was 120% (inactive). For `CCc1ccc(OCC(=O)Nc2cc(-c3nc4cc(C)ccc4o3)ccc2C)cc1`, the survival was 65% (inactive). In the case of `Cc1cc(C)c(Cn2c(C3CC(=O)N(c4ccc(F)cc4)C3)nc3ccccc32)c(C)c1` (stereo not given), the survival is reported as 91% (inactive). For `Cc1nn(CC(=O)Nc2ccc(OC(F)(F)F)cc2)c(=O)c2c(C)n(-c3ccc(Cl)cc3)nc12`, the survival was 25% (active). In the case of `Cc1ccc(Cl)cc1NC(=O)/C(C#N)=C/c1c(C)n(Cc2ccccc2)c2ccccc12`, the survival is reported as 95% (inactive). For `CCC(CC)c1nc2ccccc2c(=O)[nH]1`, the survival was 98% (inactive). In the case of `COc1ccc(-c2noc(-c3ccc(NCC4CCCO4)c([N+](=O)[O-])c3)n2)cc1OC` (stereo not given), the survival is reported as 54% (inactive). For `COc1ccc(-c2cc(C(F)(F)F)n3nc(-c4ccccc4)cc3n2)cc1OC`, the survival was 61% (inactive). For `CC(C)n1nnnc1SCC(=O)c1ccc2c(c1)OCCO2`, the survival was 87% (inactive). In the case of `COc1ccc(Cl)cc1S(=O)(=O)N1CCN(C(=O)c2cc(-c3ccc(Br)cc3)n[nH]2)CC1`, the survival is reported as 47% (active). With `Cc1nc2nc(C)c(NS(=O)(=O)c3ccc(CC(C)C)cc3)c(=O)n2[nH]1` the survival was 89% (inactive). In the case of `O=S1(=O)c2ccccc2N(Cc2ccc(Cl)cc2)c2ccccc21`, the survival is reported as 131% (inactive).
